Results as given in PubChem BioAssay AID1159580 (chemical genetic matrix, 2015).
About 2,000 (36%) of roughly 5,500 compounds were called active. Another 18% or so got no clear call; they are omitted. No stated cut-off is given here; in the data, active means normalized growth mostly below about 0.91 (no sharp cut-off); inconclusive means no clear call, values can overlap the other calls; inactive means mostly above about 0.92. Some of the results follow.

Assay: chemical genetic growth profiling, strain panel (AID 1159580);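 further: tested at 20 µM; growth read once vehicle control cultures reached saturation at 30 °C; 1 = growth at the plate median or of vehicle wells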
Conditions: S. cerevisiae deletion strains, growth OD

Measured: normalized growth

COc1ccc(-c2cc(=O)c3c(OC)cccc3o2)cc1
inactive: locus YBR021W, strain FUR4, stronger effect = lower value 0.978 | locus YBR229C, strain ROT2, stronger effect = lower value 1.04 | locus YCL029C, strain bik1, stronger effect = lower value 1.05 | locus YDL035C, strain GPR1, stronger effect = lower value 1.03 | locus YDL074C, strain BRE1, stronger effect = lower value 1.09 | locus YDL101C, strain DUN1, stronger effect = lower value 1.03 | locus YDL185W, strain tfp1, stronger effect = lower value 1.02 | locus YDL192W, strain arf1, stronger effect = lower value 1.06 | locus YDR101C, strain arx1, stronger effect = lower value 1.01 | locus YDR162C, strain NBP2, stronger effect = lower value 1.05 | locus YDR318W, strain mcm21, stronger effect = lower value 1.03 | locus YDR388W, stronger effect = lower value 1.04 | locus YDR502C, strain sam2, stronger effect = lower value 1.01 | locus YER110C, stronger effect = lower value 1.02 | locus YER155C, strain BEM2, stronger effect = lower value 1.03 | locus YER167W, strain BCK2, stronger effect = lower value 1.04 | locus YGL078C, strain dbp3, stronger effect = lower value 0.944 | locus YGL086W, strain mad1, stronger effect = lower value 1.01 | locus YGL248W, strain PDE1, stronger effect = lower value 1.05 | locus YGR135W, strain pre9, stronger effect = lower value 1 | locus YGR252W, strain gcn5, stronger effect = lower value 0.89 | locus YHR079C, strain IRE1 (second series), stronger effect = lower value 1.02 | locus YHR094C, strain hxt1, stronger effect = lower value 1.01 | locus YHR129C, strain ARP1, stronger effect = lower value 1.06 | locus YHR200W, strain rpn10, stronger effect = lower value 1.04 | locus YIL066C, strain RNR3, stronger effect = lower value 1.06 | locus YIL073C, strain SPO22, stronger effect = lower value 1.11 | locus YIL125W, strain kgd1, stronger effect = lower value 1.04 | locus YIR030C, strain dcg1, stronger effect = lower value 1.05 | locus YJL095W, strain BCK1, stronger effect = lower value 1.1 | locus YJL134W, strain LCB3, stronger effect = lower value 1.04 | locus YJL168C, strain set2, stronger effect = lower value 1.03 | locus YJL187C, strain SWE1 (second series), stronger effect = lower value 1.03 | locus YJR043C, strain POL32, stronger effect = lower value 1.04 | locus YJR075W, strain HOC1, stronger effect = lower value 1.06 | locus YKL009W, strain mrt4, stronger effect = lower value 0.911 | locus YKL068W, stronger effect = lower value 1.02 | locus YKL085W, strain MDH1 (second series), stronger effect = lower value 1.04 | locus YKL085W, strain MDH1, stronger effect = lower value 1.04 | locus YKR001C, strain vps1, stronger effect = lower value 1.09 | locus YLR039C, strain RIC1, stronger effect = lower value 1.28 | locus YLR058C, strain SHM2, stronger effect = lower value 1.03 | locus YLR102C, strain apc9, stronger effect = lower value 1.02 | locus YLR262C, strain YPT6, stronger effect = lower value 1.21 | locus YLR268W, strain sec22, stronger effect = lower value 1.02 | locus YLR371W, strain rom2, stronger effect = lower value 1.06 | locus YLR418C, strain cdc73, stronger effect = lower value 1.12 | locus YML016C, strain PPZ1, stronger effect = lower value 1.05 | locus YML032C, strain rad52, stronger effect = lower value 0.998 | locus YML124C, strain tub3, stronger effect = lower value 1.03 | locus YMR078C, strain ctf18, stronger effect = lower value 1.03 | locus YMR223W, strain ubp8, stronger effect = lower value 1.01 | locus YMR307W, strain GAS1, stronger effect = lower value 1.22 | locus YNL067W, strain RPL9B, stronger effect = lower value 1.04 | locus YNL153C, strain GIM3, stronger effect = lower value 1.02 | locus YNL233W, strain BNI4, stronger effect = lower value 1.08 | locus YNL250W, strain rad50, stronger effect = lower value 1.05 | locus YNL271C, strain bni1, stronger effect = lower value 1.04 | locus YNL298W, strain CLA4, stronger effect = lower value 0.98 | locus YNL307C, strain MCK1, stronger effect = lower value 1.03 | locus YNL322C, strain KRE1, stronger effect = lower value 1.04 | locus YNR052C, strain pop2, stronger effect = lower value 1.01 | locus YOL006C, strain TOP1, stronger effect = lower value 1.25 | locus YOL012C, strain htz1 1.26 | locus YOL147C, strain pex11, stronger effect = lower value 1.03 | locus YOR061W, strain CKA2, stronger effect = lower value 1.05 | locus YOR069W, strain VPS5, stronger effect = lower value 1.04 | locus YOR136W, strain idh2, stronger effect = lower value 1.03 | locus YOR144C, strain elg1, stronger effect = lower value 1.01 | locus YOR184W, strain ser1, stronger effect = lower value 1.01 | locus YOR316C, strain cot1, stronger effect = lower value 1.02 | locus YPR119W, strain clb2, stronger effect = lower value 1.05 | locus YPR141C, strain kar3, stronger effect = lower value 1.05 | locus YPR163C, strain tif3, stronger effect = lower value 1.02 | locus YPR167C, strain met16, stronger effect = lower value 1.02 | strain wtn01, stronger effect = lower value 1.01
